Potency data for 94 compounds are collected here from PubChem BioAssay AID686979 (National Center for Advancing Translational Sciences (NCATS), 2013).

The campaign covered roughly 420,000 compounds. About 50,000 (12%) were called active. Entries that show only a call come without a potency. Another 26% or so got no clear call; they are omitted. This is one part of a sample in which actives are shown more often than they occur. The call rests on the fitted dose curve; in most records, active means well fitted inhibition curve with a large enough effect; inconclusive means small, poorly fitted or top-dose-only effect; inactive means flat fitted curve, though single readings scatter.
Potency means the concentration at half of the fitted maximal effect.

A short description of the assay: qHTS for Inhibitors of human tyrosyl-DNA phosphodiesterase 1 (TDP1): qHTS in cells in presence of CPT. Further: nearly all actives have a fitted effect of over 55% in size. As to conditions: chicken DT40 Tdp1-/-;hTDP1 cells + 20 nM CPT, ATP luminescence, 48 h; series mostly up to 46.2 µM. In outline:
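Chicken DT40 Tdp1-/- cells complemented with human TDP1, 400 cells/well, exposed to compounds plus 20 nM camptothecin for at least 48 h at 37 C; viability read as ATP content by CellTiter-Glo luminescence.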
On to `O=C(CCCOc1ccc(Cl)cc1Cl)NNC(=O)C1CCC1`, for which the Potency entry was “inactive”.

As to `Cc1cccc(N=C2NN=C(c3c[nH]c4ccccc34)CS2)c1`, the Potency result was “inactive”.

For `O=C1CSc2ccc(C(=O)NCc3ccccn3)cc2N1`, the Potency result is “inactive”.

With `CCCC(=O)N(CCN1CCOCC1)c1nc2ccc(OCC)cc2s1`, the Potency result is “inactive”.

Turning to `CCCC1(C(=O)OC)NC(c2ccco2)C2C(=O)N(C)C(=O)C21` (centres undefined), the Potency result is “inactive”.

Consider `Cc1ccccc1CN1CCC(CNC(=O)c2c(C)oc3ncnc(N4CCCCC4)c23)CC1`, for which the Potency result is “inactive”.

Take `Cc1ccc(Nc2nc(Cl)c(C=O)s2)cc1`: the Potency is 18.4 µM (active).

Take `COC(=O)c1ccc(CSc2nnc(NC(C)C)s2)cc1`: the Potency entry was “inactive”.

Take `COc1ccccc1CCNC(=O)C1CCN(C(=O)/C=C/c2ccccc2)CC1`: the Potency entry was “inactive”.

Regarding `COc1cccc(NC(=O)N(C)C[C@@H]2Oc3ncc(Br)cc3C(=O)N([C@@H](C)CO)C[C@H]2C)c1`, the Potency entry is “inactive”.

Turning to `CS(=O)(=O)N(Cc1nc2sc3c(c2c(=O)[nH]1)CCCC3)C1CCCCC1`, the Potency is 20.6 µM (active).

Take `O=C(NCc1cccs1)C1CCN(S(=O)(=O)c2ccc(Cl)cc2)CC1`: the Potency entry is “inactive”.

`COc1ccccc1CNc1ncncc1-c1cccnc1`: the Potency result was “inactive”.

On to `N#C/C(=C\c1ccc(O)c(O)c1)C(N)=O`, for which the Potency result is “inactive”.

Regarding `CCc1cccc(C)c1NS(=O)(=O)c1cc(Br)cnc1N`, the Potency entry is “inactive”.

Regarding `O=C(O)c1ccccc1Cc1ccc(F)c2ccccc12`, the Potency entry was “inactive”.

For `COc1ccc(CCNC(=O)COC(=O)C2CC2C)cc1` (centres undefined), the Potency entry was “inactive”.

`CSCCC(NS(=O)(=O)c1ccc2c(c1)oc(=O)n2C)C(=O)NCc1ccccc1` (centres undefined): the Potency result was “inactive”.

For the compound `CCc1cccc(C)c1Nc1c(-c2ccc(N(C)C)cc2)nc2ncccn12`, the Potency is 10.3 µM (active).

Take `CC(CC(=O)N1CCN(S(=O)(=O)c2ccccc2)CC1)n1cncn1` (centres undefined): the Potency result is “inactive”.

For the compound `Cc1cc(=O)n2[nH]c(-c3cccc(Cl)c3)cc2n1`, the Potency was 18.4 µM (active).

In the case of `CN(C(=O)CN1C(=O)S/C(=C\c2ccccc2F)C1=O)C1CCS(=O)(=O)C1` (centres undefined), the Potency entry is “inactive”.

Take `COc1ccc(NC(=O)C2C3CCC(O3)C2C(=O)O)cc1OC` (centres undefined): the Potency entry is “inactive”.

As to `CCc1nnc(NS(=O)(=O)c2ccc(NS(=O)(=O)c3ccccc3)cc2)s1`, the Potency result is “inactive”.

Turning to `O=C(N/C(=C\c1ccc([N+](=O)[O-])cc1)C(=O)N1CCCCC1)c1ccco1`, the Potency result is “inactive”.

Turning to `COc1ccc(-c2nc(CN3CCC(C(=O)NCc4ccccc4)CC3)c(C)o2)cc1OC`, the Potency entry was “inactive”.

With `Cc1cc(NC(=O)CSCC(=O)NC(C)c2ccccc2)no1` (centres undefined), the Potency result is “inactive”.

With `CN(c1ccc(O)cc1)c1nc(-c2cccnc2)cs1`, the Potency result was “inactive”.

As to `COC(=O)c1ccc(CNC(=O)C2CCC(=O)N(Cc3cccc(F)c3)C2)cc1` (centres undefined), the Potency entry is “inactive”.

Consider `CC(C)c1ccc(Cn2c(COc3ccccc3)nc3ccccc32)cc1`, for which the Potency was 18.4 µM (active).

As for `COc1ccc(S(=O)(=O)N2CCOCC2)cc1NC(=O)COc1ccccc1`, the Potency entry is “inactive”.

Take `Cc1csc(NC(=O)CSc2nc(=O)n(CCCN(C)C)c3c2CCC3)n1`: the Potency result was “inactive”.

As to `CN(Cc1ccco1)c1cc(-c2ccccc2C(F)(F)F)ncn1`, the Potency entry was “inactive”.

On to `CCOC(=O)C1=C(c2ccccc2)O/C(=C(/C(=O)OC)C(F)(F)F)S1`, for which the Potency result was “inactive”.

Consider `O=C(Nc1ccc(-c2ccc3nncn3n2)cc1)C1CCCCC1`, for which the Potency result was “inactive”.

With `COc1ccc(CCNC(=O)C(=O)NCc2ccccc2C)cc1OC`, the Potency entry was “inactive”.

As for `O=C(Nc1ccc(Cl)c(C(F)(F)F)c1)C1Cc2c(-c3ccccc3Oc3ccccc3)ccnc2O1` (centres undefined), the Potency is 18.4 µM (active).

As to `COc1cccc(C(NC(C)=O)c2nc(-c3cnc4ccccc4c3)cs2)c1` (centres undefined), the Potency entry is “inactive”.

Regarding `COc1ccc(S(=O)(=O)N2CCOC2CNC(=O)C(=O)NCc2ccc(F)cc2)cc1` (centres undefined), the Potency result was “inactive”.

For `C=CC[C@@H](CC(=O)NCCO)C(=O)N[C@H](C)COC(=O)[C@@H](CC=C)CC(=O)OC(C)(C)C`, the Potency entry is “inactive”.

As for `O=C(c1ccc(S(=O)(=O)c2ccccc2)cc1)N1CCCCCC1`, the Potency result was “inactive”.

Take `CSc1sc(C)cc1C1C(C#N)=C(N)N(c2cccnc2)C2=C1C(=O)CCC2` (centres undefined): the Potency is 11.6 µM (active).

`NC(CSC(c1ccccc1)(c1ccccc1)c1ccc(-c2ccccc2)cc1)C(=O)O` (centres undefined): the Potency entry is “inactive”.

As to `COc1ccc(Cl)cc1NC(=O)NC(C)C(C)(C)C` (centres undefined), the Potency result is “inactive”.

For the compound `Cc1noc(C)c1-c1cc(NCc2cccnc2)ncn1`, the Potency result was “inactive”.

On to `CCN(c1ccccc1)S(=O)(=O)c1cccc(C(=O)NCc2ccccc2CN2CCOCC2)c1`, for which the Potency is 20.6 µM (active).

As to `O=C(CCc1nc(CN2CCN(S(=O)(=O)c3ccc(F)cc3)CC2)no1)N1CCCCC1`, the Potency result is “inactive”.

For the compound `COCCn1c(SCc2nc3cc(OC)c(OC)cc3c(=O)[nH]2)nnc1-c1ccncc1`, the Potency entry is “inactive”.

Turning to `Cc1sc2nc(SCC(N)=O)n(C)c(=O)c2c1C`, the Potency entry is “inactive”.

With `COc1cc(OC)cc(-c2nc3ccccc3c(=O)n2NC(=O)c2cccnc2Cl)c1`, the Potency result is “inactive”.

With `O=C1CC(c2ccccc2)=NN1c1ccc([N+](=O)[O-])cc1`, the Potency is 16.4 µM (active).

Regarding `COc1cccc(CC(=O)Nc2ccc(-c3csc(C)n3)cc2)c1`, the Potency result was “inactive”.

With `O=S(O)CNc1ccc(S(=O)(=O)c2ccc(NCS(=O)O)cc2)cc1`, the Potency result was “inactive”.

Consider `CCCCCCn1c(=O)n2n(c1=O)C[C@]1(OC(=O)NCc3ccc(OC)c(OC)c3)CN(S(=O)(=O)c3ccc(C)cc3)C[C@]1(O)C2`, for which the Potency is 23.1 µM (active).

`CCCCNC(=O)C1CCCNC1=O` (centres undefined): the Potency result was “inactive”.

For the compound `CCCOc1ccc(N2CC(C(=O)Nc3ccccn3)CC2=O)cc1` (centres undefined), the Potency entry is “inactive”.

As to `COc1ccccc1C(=O)NCCC(=O)NN1C(=O)NC2(CCCCC2)C1=O`, the Potency result was “inactive”.

`O=C(O)c1ccc(NN=CC2=C(N3CCOCC3)/C(=C/c3ccccc3)CC2)cc1`: the Potency was 1.46 µM (active).

As to `O=C(CCn1c(=O)[nH]c2ccccc2c1=O)NCCCN1CCN(c2cccc(Cl)c2)CC1`, the Potency is 20.6 µM (active).

With `Cc1cccc(N(CC(=O)Nc2ccc(-c3nc4ccc(C)cc4s3)cc2)S(C)(=O)=O)c1`, the Potency is 13 µM (active).

For the compound `Cc1ccc(-n2c(Cc3cccs3)nnc2SCC(=O)OC(C)C)cc1`, the Potency result was “inactive”.

On to `Cc1cnc(NC(=O)Cn2cnc3c2c(=O)n(C)c(=O)n3C)s1`, for which the Potency entry was “inactive”.

`COc1cccc(C(=O)CC(=O)C(=O)Nc2ccc([N+](=O)[O-])cc2C)c1`: the Potency was 23.1 µM (active).

Turning to `CCOc1ccc(NC(=S)N2CCC(NC(=O)c3ccccc3)CC2)cc1`, the Potency entry is “inactive”.

On to `Cn1c(=O)c2c(nc(CN3CCOCC3)n2Cc2ccccc2)n(C)c1=O`, for which the Potency entry is “inactive”.

On to `CC(NC(=O)COc1cccnc1[N+](=O)[O-])c1ccc(Cl)cc1Cl` (centres undefined), for which the Potency result is “inactive”.

`COc1ccc(-c2noc(CSc3ccc(C)cc3)n2)cc1`: the Potency entry is “inactive”.

`CC1CC(C)CN(CCC(=O)Nc2ccc3c(c2)CCC3)C1` (centres undefined): the Potency entry was “inactive”.

Consider `CC(=O)Nc1ccc(NC(=O)COC(=O)C2CCC(C(C)(C)C)CC2)cc1` (centres undefined), for which the Potency entry was “inactive”.

On to `O=c1c2c(-c3ccccc3)ccnc2[nH]n1-c1ccccc1`, for which the Potency result was “inactive”.

As to `COc1cc(N2C(=O)CSC2=S)cc(OC)c1OC`, the Potency entry was “inactive”.

In the case of `O=C(COC(=O)c1cc(-c2cccs2)nn1-c1ccccc1)Nc1cc([N+](=O)[O-])ccc1Cl`, the Potency result is “inactive”.

`CCOc1ccc(-c2cc3c(=O)n(CC(=O)NCc4ccc(OC)cc4)ccn3n2)cc1`: the Potency result is “inactive”.

With `COc1ccc([C@H]2N[C@]3(CCCN(CC4CCCCC4)C3=O)[C@H]3C(=O)N(C)C(=O)[C@@H]23)cc1`, the Potency result was “inactive”.

For `CS(=O)(=O)Nc1ccccc1C(=O)OCC(=O)NC1CC1`, the Potency entry is “inactive”.

Regarding `COc1cc2c(cc1OC)[C@@H](Cc1cc(OC)c(OC)c(OC)c1)[N+](C)(CCCOC(=O)CC/C=C/CCC(=O)OCCC[N+]1(C)CCc3cc(OC)c(OC)cc3[C@H]1Cc1cc(OC)c(OC)c(OC)c1)CC2` (some centres undefined), the Potency entry was “inactive”.

In the case of `c1ccc(CC2CCN(c3nc4ccccc4n4cnnc34)CC2)cc1`, the Potency result is “inactive”.

For the compound `NC(N)=N/N=C/c1ccc(Cl)c([N+](=O)[O-])c1`, the Potency was 11.6 µM (active).

With `CCn1c(SC(C)C(=O)Nc2ccc(N3CCOCC3)cc2)nnc1-c1ccco1` (centres undefined), the Potency entry was “inactive”.

On to `COc1ccc(C(=O)Nc2ccc(-n3nncc3-c3ccccc3)cc2)cc1OC`, for which the Potency is 3.66 µM (active).

On to `COc1cc(CN(C(=O)c2ccccc2Br)c2ccccn2)cc(OC)c1OC`, for which the Potency was 18.4 µM (active).

Regarding `CCOc1ccc(OCC)c(NC(=O)CCS(=O)(=O)c2ccc(C)cc2)c1`, the Potency entry is “inactive”.

On to `CC(=O)c1ccc(S(=O)(=O)N2CCC(Oc3ccc(-n4cnnn4)cc3)CC2)cc1`, for which the Potency result was “inactive”.

With `COC(=O)c1cc2nc(-c3ccccc3)cc(C(F)(F)F)n2n1`, the Potency entry is “inactive”.

Take `Cc1ncn(C23CC4CC(CC(O)(C4)C2)C3)n1`: the Potency entry was “inactive”.

On to `CCOc1ccc(S(=O)(=O)N2CCC(C(=O)OCc3ccc(OC)cc3)CC2)cc1`, for which the Potency entry is “inactive”.

For `O=C(COc1ccccc1)NCc1ccc2c(c1)CCN2C(=O)c1ccc(F)cc1`, the Potency was 16.4 µM (active).

In the case of `O=C(OCC(=O)N1CCN(c2ccccc2)CC1)c1ccc([N+](=O)[O-])s1`, the Potency was 10.3 µM (active).

Consider `CC(C)=C(NC(=O)c1ccco1)C(=O)NCCc1nc2ccccc2[nH]1`, for which the Potency entry is “inactive”.

On to `O=C(CCC(=O)Nc1ccccc1)N/N=C/c1ccccc1F`, for which the Potency entry is “inactive”.

Take `CCOC(=O)N1CCC(Nc2c(NCCCN3CCN(CC)CC3)c(=O)c2=O)CC1`: the Potency result was “inactive”.

Regarding `Cc1cc(-n2cnc(-c3cn(C)nc3C)n2)no1`, the Potency result is “inactive”.

In the case of `Fc1ccccc1COc1cccc2cccnc12`, the Potency result is “inactive”.

Turning to `CC1CN(C(=O)c2cc(COc3c(F)cccc3F)on2)CCN1C` (centres undefined), the Potency result was “inactive”.
